Source: the supplement of paper PMC8975748
Structures can show the parent of a compound that is named as a salt.

Test system: Saccharomyces cerevisiae BY4741 SeMeCo community
Experiment: z-score of subpopulation abundance vs DMSO median, subpopulation auxotrophic for U; higher = larger share of this subpopulation than in DMSO controls
Conditions: 10 µM; 24 h; SM minimal medium; subpopulation (auxotrophy): U
Procedure, shortened: (§1)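 Scoring was based on each subpopulation's abundance, expressed as a z-score against the vehicle-well median. A Saccharomyces cerevisiae BY4741 community with four plasmids, each restoring one auxotrophy and encoding a distinct fluorescent protein, was pre-grown overnight to OD600 1.0, diluted to 0.3, and added at 70 µl to 384-well plates acoustically predosed with library drugs (10 µM final). It then grew 24 h in minimal SM medium before paraformaldehyde fixation and automated confocal microscopy, with single-auxotroph fluorescent strains setting thresholds and autofluorescence correction.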

Structure (SMILES)	z-score of subpopulation abundance
CN1C[C@@H]2C[C@H]1CN2c1cc2c(cc1F)c(=O)c(C(=O)O)cn2C1CC1 [Danofloxacin Mesylate]	0.06
CC(=O)Oc1ccccc1C(=O)O [Aspirin]	-0.25
Cc1noc(NS(=O)(=O)c2ccc(N)cc2)c1C [Sulfisoxazole]	0.32
O=C(NCCO[N+](=O)[O-])c1cccnc1 [Nicorandil]	-0.31
O=C1C(CC[S+]([O-])c2ccccc2)C(=O)N(c2ccccc2)N1c1ccccc1 (racemic) [(+/-)-Sulfinpyrazone]	-0.3
CCCCCCCCCC(=O)N[C@@H](Cc1c[nH]c2ccccc12)C(=O)N[C@H](CC(N)=O)C(=O)N[C@@H](CC(=O)O)C(=O)N[C@@H]1C(=O)NCC(=O)N[C@@H](CCCN)C(=O)N[C@@H](CC(=O)O)C(=O)N[C@H](C)C(=O)N[C@@H](CC(=O)O)C(=O)NCC(=O)N[C@H](CO)C(=O)N[C@@H]([C@H](C)CC(=O)O)C(=O)N[C@@H](CC(=O)c2ccccc2N)C(=O)O[C@@H]1C [Daptomycin]	-1.42
CCn1cc(C(=O)O)c(=O)c2cc(F)c(N3CCN(C)CC3)cc21 [Pefloxacin Mesylate]	0.14
OCc1ccc(Cl)cc1Cl [2,4-dichlorobenzyl alcohol]	0.58
CN(C)CCC=C1c2ccccc2CCc2ccccc21 [Amitriptyline HCl]	-0.21
COc1ccccc1OCC(O)CN1CCN(CC(=O)Nc2c(C)cccc2C)CC1 (stereo unspecified) [Ranolazine]	-0.29
COc1cc(C(C)=O)ccc1OCCCN1CCC(c2noc3cc(F)ccc23)CC1 [Iloperidone]	-0.16
Cc1ccc(Sc2ccccc2N2CCNCC2)c(C)c1	-0.43
Nc1ccc(S(=O)(=O)Nc2ccccn2)cc1 [Sulfapyridine]	-0.03
CN1CC(=O)N2[C@H](c3ccc4c(c3)OCO4)c3[nH]c4ccccc4c3C[C@@H]2C1=O [Tadalafil]	-1.35
CCOC(=O)C1=C[C@@H](OC(CC)CC)[C@H](NC(C)=O)[C@@H](N)C1 [Oseltamivir Phosphate]	-1.55
O=C(c1ccc(OCCN2CCCCC2)cc1)c1c(-c2ccc(O)cc2)sc2cc(O)ccc12 [Raloxifene HCl]	-1.87
N#CC(c1ccc(Cl)cc1)c1c(Cl)cc(-n2ncc(=O)[nH]c2=O)cc1Cl (stereo unspecified) [Diclazuril]	-1.07
O=C1NCC2(CCN(CCc3ccccc3)CC2)O1 [Fenspiride HCl]	0.18
CCCN[C@H]1CCc2nc(N)sc2C1 [Pramipexole dihydrochloride]	-0.06
O=C(O)c1ccccc1O [Salicylic acid]	-0.01
CCCOc1ccc(C(=O)OCCN(CC)CC)cc1N [Proparacaine HCl]	0.18
CC(C)(O/N=C(\C(=O)N[C@@H]1C(=O)N2C(C(=O)[O-])=C(C[n+]3ccccc3)CS[C@H]12)c1csc(N)n1)C(=O)O [Ceftazidime]	-0.24

Test system: Saccharomyces cerevisiae BY4741 SeMeCo community
Experiment: z-score of subpopulation abundance vs DMSO median, subpopulation auxotrophic for H; higher = larger share of this subpopulation than in DMSO controls
Conditions: 10 µM; 24 h; SM minimal medium; subpopulation (auxotrophy): H
Procedure, shortened: as §1

Structure (SMILES)	z-score of subpopulation abundance
COc1cc(O)c(C(=O)Nc2nc(C(=O)NCCN(C(C)C)C(C)C)cs2)cc1OC [Acotiamide hydrochloride]	0.42
Cc1onc(-c2c(F)cccc2Cl)c1C(=O)N[C@@H]1C(=O)N2[C@@H]1SC(C)(C)[C@@H]2C(=O)O [Flucloxacillin sodium]	-0.11
Cc1ncc([N+](=O)[O-])n1CC(O)CCl (stereo unspecified) [Ornidazole]	-0.77
OC(CCCN1CCCCC1)(c1ccccc1)c1ccccc1 [Diphenidol HCl]	-0.38
Cc1ccccc1OCC(O)CO (stereo unspecified) [Mephenesin]	-0.65
CC(C)c1c(C(=O)Nc2ccccc2)c(-c2ccccc2)c(-c2ccc(F)cc2)n1CC[C@@H](O)C[C@@H](O)CC(=O)O [Atorvastatin Calcium]	7.9
C[C@@H](O)[C@H]1C(=O)N2C(C(=O)[O-])=C(SC3Cn4cnc[n+]4C3)[C@H](C)[C@H]12 (stereo partly specified) [Biapenem]	-0.04
CO/N=C(\C(=O)N[C@@H]1C(=O)N2C(C(=O)OC(C)OC(C)=O)=C(COC(N)=O)CS[C@H]12)c1ccco1 (stereo partly specified) [Cefuroxime axetil]	-0.4
Cc1cc(=O)n(-c2ccccc2)n1C [Antipyrine]	-1.04
Oc1c(Cl)cc(Cl)c2cccnc12 [Chloroxine]	13.2
CC1(C)CC[C@]2(C(=O)O)CC[C@]3(C)C(=CC[C@@H]4[C@@]5(C)CC[C@H](O)C(C)(C)[C@@H]5CC[C@]43C)[C@@H]2C1 [Oleanolic Acid]	-0.07
CCOC(=O)C1=C(C)NC(C)=C(C(=O)OC)C1c1cccc(Cl)c1Cl (stereo unspecified) [Felodipine]	3.29
O=C1CCc2cc(OCCCCc3nnnn3C3CCCCC3)ccc2N1 [Cilostazol]	0.02
Cc1nnc(SCC2=C(C(=O)O)N3C(=O)[C@@H](NC(=O)Cn4cc(Cl)c(=O)c(Cl)c4)[C@H]3SC2)s1 [Cefazedone]	-0.61
CS(=O)(=O)c1ccc([C@@H](O)[C@@H](CO)NC(=O)C(Cl)Cl)cc1 [Thiamphenicol]	-0.3
O=C(O)CCNC(=O)c1ccccc1 [Betamipron]	-0.34
O=c1cc(-c2ccc(O)c(O)c2)oc2cc(O)cc(O)c12 [Luteolin]	0.27

Structure (SMILES)	z-score of subpopulation abundance
CN1C[C@@H]2C[C@H]1CN2c1cc2c(cc1F)c(=O)c(C(=O)O)cn2C1CC1 [Danofloxacin Mesylate]	0.54
CC(=O)Oc1ccccc1C(=O)O [Aspirin]	0.67
Cc1noc(NS(=O)(=O)c2ccc(N)cc2)c1C [Sulfisoxazole]	-0.4
O=C1C(CC[S+]([O-])c2ccccc2)C(=O)N(c2ccccc2)N1c1ccccc1 (racemic) [(+/-)-Sulfinpyrazone]	-0.21
CCn1cc(C(=O)O)c(=O)c2cc(F)c(N3CCN(C)CC3)cc21 [Pefloxacin Mesylate]	-0.3
OCc1ccc(Cl)cc1Cl [2,4-dichlorobenzyl alcohol]	0
COc1ccccc1OCC(O)CN1CCN(CC(=O)Nc2c(C)cccc2C)CC1 (stereo unspecified) [Ranolazine]	-0.13
COc1cc(C(C)=O)ccc1OCCCN1CCC(c2noc3cc(F)ccc23)CC1 [Iloperidone]	0.05
Cc1ccc(Sc2ccccc2N2CCNCC2)c(C)c1	-0.02
Nc1ccc(S(=O)(=O)Nc2ccccn2)cc1 [Sulfapyridine]	-0.9
CN1CC(=O)N2[C@H](c3ccc4c(c3)OCO4)c3[nH]c4ccccc4c3C[C@@H]2C1=O [Tadalafil]	0.35
O=C(c1ccc(OCCN2CCCCC2)cc1)c1c(-c2ccc(O)cc2)sc2cc(O)ccc12 [Raloxifene HCl]	0.59
N#CC(c1ccc(Cl)cc1)c1c(Cl)cc(-n2ncc(=O)[nH]c2=O)cc1Cl (stereo unspecified) [Diclazuril]	-0.16
O=C1NCC2(CCN(CCc3ccccc3)CC2)O1 [Fenspiride HCl]	-0.41
CCCN[C@H]1CCc2nc(N)sc2C1 [Pramipexole dihydrochloride]	-0.35
CCCOc1ccc(C(=O)OCCN(CC)CC)cc1N [Proparacaine HCl]	-0.4
CC(C)(O/N=C(\C(=O)N[C@@H]1C(=O)N2C(C(=O)[O-])=C(C[n+]3ccccc3)CS[C@H]12)c1csc(N)n1)C(=O)O [Ceftazidime]	0.63
